# PubChem BioAssay AID1851 (National Center for Advancing Translational Sciences (NCATS), 2009)
# The whole screen tested about 16,000 compounds, of which about 5,800 (36%) were called active. About 23% were inconclusive and are not listed. The list shows a part of the results. A number with no mark means an inactive call. Calls come from the whole dose curve; as a rule, active = well fitted curve in the direction sought with a large enough effect; inconclusive = small, poorly fitted or top-dose-only effect, or effect the other way; inactive = no such curve, though single readings can be large or run the other way.
# Target: Cytochrome P450 2C19 (Homo sapiens) (UniProt P33261)
# Sequence (P33261 whole entry, looked up): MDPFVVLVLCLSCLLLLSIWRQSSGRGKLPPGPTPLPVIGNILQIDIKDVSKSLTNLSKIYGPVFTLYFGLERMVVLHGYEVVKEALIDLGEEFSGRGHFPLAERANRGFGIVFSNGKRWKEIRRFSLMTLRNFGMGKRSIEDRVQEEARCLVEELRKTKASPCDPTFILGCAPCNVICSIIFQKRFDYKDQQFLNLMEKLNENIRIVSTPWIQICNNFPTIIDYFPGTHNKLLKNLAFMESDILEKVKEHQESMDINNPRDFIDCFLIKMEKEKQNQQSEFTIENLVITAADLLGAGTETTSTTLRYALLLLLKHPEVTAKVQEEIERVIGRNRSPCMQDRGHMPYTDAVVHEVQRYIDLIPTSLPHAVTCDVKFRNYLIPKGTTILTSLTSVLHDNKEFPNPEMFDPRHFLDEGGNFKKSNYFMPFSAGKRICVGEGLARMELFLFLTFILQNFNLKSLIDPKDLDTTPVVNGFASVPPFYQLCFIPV
# Assay: Cytochrome panel assay with activity outcomes
# Conditions: recombinant CYP, pro-luciferin dealkylation, luminescence, p450-cyp2c19; series mostly up to 57.1 µM; activity, negative = inhibition: at the top concentration
# % is set by controls: 0 for no effect and ±100 for the full control effect.
Structure (SMILES),"activity, negative = inhibition",AC50
COc1ccc(Oc2ncc3nc(C)c(=O)n(-c4ccc(OC)cc4)c3n2)cc1,-22%,–
O=C1C2CCCN2C(c2ccc(F)cc2)N1c1nccs1 (stereo unspecified),–,14.1 µM (active)
O=C(O)CCC(=O)Nc1ccc2ccccc2c1,-18.3% [at 11.4 µM],–
COc1ccc(-n2c(-c3ccccc3)nc(=S)c3c2CCCC3)cc1,-14.5%,–
Cc1cc2cccc(C)c2nc1SCC(=O)N(C)c1nc(-c2ccccc2)cs1,-27.1%,–
CC(C)(C)NC(=O)COC(=O)c1cncc(Br)c1,–,22.4 µM (active)
Cc1cc2ccccn2c1C(=O)c1ccc(Cl)cc1,–,1.26 µM (active)
CCn1c(SCC(=O)NC(=O)NCc2ccco2)nnc1-c1cccs1,–,14.1 µM (active)
C#CCOC(=O)Nc1ccc(=O)n(Cc2c(Cl)cccc2Cl)c1,–,1.58 µM (active)
CCc1ccc2c(c1)c(N=NC1=NC(=O)CS1)c(O)n2CC,-18.3%,–
CN1CCC(n2[nH]c(-c3ccccc3)c(Cc3ccccc3)c2=O)CC1,-29.5% [at 11.4 µM],–
Cc1cc(C)cc(NC(=O)CCc2nc3ccccc3[nH]2)c1,–,1.58 µM (active)
Clc1ccccc1-c1nc(-c2ccncc2)no1,–,0.0631 µM (active)
CCOc1cc(NC(=O)c2cccs2)c(OCC)cc1NC(=O)c1ccco1,-24.3%,–
Cc1ccc(-c2ccc(/C=N\NC(=O)c3cc4c(ccc5ccccc54)o3)o2)cc1[N+](=O)[O-],-10.5%,–
C=CC[C@@H]1C=C[C@@H](O/N=C(/C)CCC(=O)OC[C@@H]2O[C@H](C#Cc3ccccc3)C=C[C@@H]2Oc2ccc(C)cc2)[C@@H](CO)O1,-42.3% [at 11.4 µM],–
Cn1c(=O)c2[nH]c(COCc3nc4c([nH]3)c(=O)n(C)c(=O)n4C)nc2n(C)c1=O,25.6% [at 11.4 µM],–
Cc1ccc(S(=O)(=O)N[C@H]2COC(=O)C/C=C\[C@@H](C)[C@H](NS(=O)(=O)c3ccc(C)cc3)COC(=O)C/C=C\[C@H]2C)cc1,30.4% [at 11.4 µM],–
CC1CCCC(C)N1C(=O)C1CC(c2ccc(F)cc2)=NO1 (stereo unspecified),–,17.8 µM (active)
Nc1[nH]c(=O)nc2c1ncn2[C@H]1O[C@@H](CO)[C@@H](O)[C@@H]1O,25.3% [at 11.4 µM],–
CCOC(=O)c1cc2sc(C)cc2n1CC(=O)N1CCN(C(=O)c2ccco2)CC1,–,25.1 µM (active)
CN1CCc2ccccc2[C@@H]1Cc1ccccc1NC(=O)c1sc2ccccc2c1Cl,–,2.51 µM (active)
O=C(OCc1nnc(-c2ccccc2)o1)c1ccc2c(c1)OCCO2,–,8.91 µM (active)
Cc1c(C(=O)NCCC2=CCCCC2)cccc1[N+](=O)[O-],–,10 µM (active)
COc1ccc(-n2c(=O)c(-c3ccc(Cl)cc3)nc3cnc(N4CCNCC4)nc32)cc1,-24.1%,–
CC[C@]1(O)C[C@@H]2CN(CCc3c([nH]c4ccccc34)[C@](C(=O)OC)(c3cc4c(cc3OC)N(C)[C@H]3[C@](O)(C(=O)OC)[C@@H](C(=O)OC)[C@@]5(CC)C=CCN6CC[C@@]43[C@@H]65)C2)C1,-25.1%,–

Structure (SMILES),"activity, negative = inhibition",AC50
c1ccc(CNc2ncncc2-c2ccc3c(c2)OCO3)cc1,–,0.501 µM (active)
Cc1cc(NC(=O)c2ccc(S(=O)(=O)N(C)C)cc2)n(-c2ccccn2)n1,4.21%,–
O=C(O)c1cc(S(=O)(=O)N2CCCCC2)ccc1F,-3.99%,–
COc1cccc(CNCCNC(=O)c2nonc2N)c1,–,15.8 µM (active)
Fc1ccc(-c2csc(N3CCC(c4ccccc4)C3)n2)cc1 (stereo unspecified),–,11.2 µM (active)
CCOC(=O)C(C)Sc1ncc(OC)c(Sc2ccc(Cl)cc2)n1 (stereo unspecified),–,3.55 µM (active)
O=c1c(-c2ccc(F)cc2)nc2cncnc2n1-c1ccccc1,-41.3%,–
Cc1ccccc1-c1cncnc1NCc1ccccc1,–,2 µM (active)
CC1CCN(C(NC(=O)c2ccco2)C(=O)c2ccccc2)CC1 (stereo unspecified),–,2 µM (active)
O=S(=O)(c1ccccc1)N1CCCC1c1nc2ccccc2s1 (stereo unspecified),–,4.47 µM (active)
NC(N)=N/N=C(/c1ccccc1)c1ccc(O)cc1O,-16.1% [at 11.4 µM],–
S=C1N[C@H](c2ccccc2)N[C@H](c2ccccc2)S1,–,3.98 µM (active)
Cc1ccc(OCC(O)Cn2c3ccccc3c3ccccc32)cc1 (stereo unspecified),–,1.26 µM (active)
CC(CC(=O)O)CC(=O)Nc1ccc(S(N)(=O)=O)cc1 (stereo unspecified),-18%,–
Cc1ccccc1NS(=O)(=O)c1ccc2[nH]cc(C(=O)N(C)Cc3ccco3)c(=O)c2c1,–,25.1 µM (active)
CCC(=O)NC(Nc1sc2c(c1C(=O)OC)CCCC2)(C(F)(F)F)C(F)(F)F,–,3.98 µM (active)
CC(=O)NCCNc1ncncc1-c1ccccc1C(F)(F)F,-56.5%,–
COc1cccc(OCCCOc2ccccc2C(C)C)c1,–,3.16 µM (active)
Cc1cnc2cc(Cl)ccc2c1SCC(=O)O,24.8% [at 11.4 µM],–
CN1CCN(c2nc(-c3ccoc3)nc3ccccc23)CC1,-25.4%,–
O=C(Nc1ccc(S(=O)(=O)N2CCCC2)cc1)c1ccc(CN2CCOCC2)cc1,-61.3%,–
CN1CCC2(CC1)CCN(C(=O)c1ccncc1)CC2,25.7%,–
COc1cc2c(cc1OC)[C@H](c1ccccc1)CN(C)CC2,-2.52%,–
Cc1nn(Cc2c(Cl)cccc2Cl)c(C)c1NC(=O)c1cnn2c(C(F)F)cc(-c3ccccc3)nc12,–,7.08 µM (active)
Cc1ccc(CS(=O)(=O)CCC(=O)NCc2ccccn2)cc1,-22.8%,–
COc1ccc(NC(=O)N2CCCC3(CCN(S(C)(=O)=O)CC3)C2)cc1,-3.07%,–

Structure (SMILES),"activity, negative = inhibition",AC50
O=C(Cn1ccc(=O)[nH]c1=O)Nc1ccc(C(=O)O)c(O)c1,40.8% [at 11.4 µM],–
Cc1ccc(CSc2nc3c(c(SCC(=O)O)n2)CCCC3)cc1,-21.9%,–
NC(N)=N[C@@H]1C(O)[C@H](N=C(N)N)[C@@H](O)C(O)[C@H]1O (stereo partly specified),12.7% [at 11.4 µM],–
NS(=O)(=O)c1cc(Cl)c(Cl)c(S(N)(=O)=O)c1,26.8% [at 25.6 µM],–
Cn1nccc1C(=O)Nc1ccc(Cl)cc1,–,31.6 µM (active)
CN(C)Cc1ccc(O)c(CN(C)C)n1,-0.0983% [at 11.4 µM],–
O=C(c1csnn1)N1CCC2(CCCN(Cc3ccccc3)C2)CC1,2.09%,–
Cc1cccc(N(CC(=O)NC2CCCC2)C(=O)c2cc3cc4cccc(C)c4nc3s2)c1C,–,3.98 µM (active)
CCOc1ccc(N2C(=O)c3cccnc3C2=O)cc1,-14.9%,–
O=S(=O)(O)c1ccc(N=Nc2ccc3c(S(=O)(=O)O)cccc3c2O)c2ccccc12,-37.1% [at 11.4 µM],–
CCCCCCCCOC1OC(CO)C(O)C(O)C1NC(C)=O (stereo unspecified),51.9%,–
CC(C)(Oc1ccc(Cl)cc1)C(=O)Nc1cccnc1,–,2.51 µM (active)
COc1cccc(C=NC=Nc2cccc(OC)c2)c1,13.9%,–
CC(=O)N1CCC2(CC1)CCN(C(c1ccccc1)c1ccccc1)CC2,–,inactive
COC(=O)C1=C(C)Nc2ncnn2C1c1cccnc1 (stereo unspecified),-24.7%,–
CCc1ccc(N2C(=O)c3ccc4c5c(ccc(c35)C2=O)CC4)cc1,–,3.16 µM (active)
Cc1c(Cl)cnc(NC(=O)COC(=O)CCS(=O)(=O)c2ccccc2)c1Cl,–,20 µM (active)
CC(=O)N1CC(=O)N(OCc2ccccc2)C1c1ccc(Cl)cc1Cl (stereo unspecified),–,3.16 µM (active)
O=C(CN(Cc1ccco1)C(=O)c1ccccc1)Nc1ccc(Cl)c(Cl)c1,–,3.16 µM (active)
Cc1ccc(C(=O)C2=C(O)C(=O)N(CCCn3ccnc3)C2c2ccc(OC(C)C)cc2)o1 (stereo unspecified),–,14.1 µM (active)
COc1ccccc1-c1cncnc1NCc1cccnc1,–,3.16 µM (active)
Cc1ccc(SCC(=O)Nc2cccc(NC(=O)c3ccco3)c2)cc1,–,7.08 µM (active)
COc1cccc(Nc2ncc3nc(C)c(=O)n(CCc4ccccc4)c3n2)c1,-33.4%,–
CCOC(=O)c1cc(NC(=O)c2ccc(OC)cc2)c(=O)oc1-c1ccccc1,–,2.82 µM (active)
Cc1cc(C)c(Cn2cnc(-c3ccc([N+](=O)[O-])cc3)c2)c(C)c1,–,3.16 µM (active)
COC(=O)[C@@]1(Cc2ccc(F)cc2)[C@H]2c3cc(C(=O)N(C)C)n(Cc4ccc(C)o4)c3C[C@H]2CN1C(=O)c1ccccc1,–,15.8 µM (active)

Structure (SMILES),"activity, negative = inhibition",AC50
Cc1nn2c3c(cnc2c1-c1ccccc1)C(=O)CC(c1ccccc1)C3 (stereo unspecified),–,7.08 µM (active)
CC(=O)NCCNc1nc(-c2ccccc2C(F)(F)F)nc2ccccc12,-28.8%,–
Cc1ccc(/C=C2\OC(=O)c3ccccc32)cc1,–,8.91 µM (active)
Nc1nc(N)nc(CCCc2nc(N)nc(N)n2)n1,103% [at 11.4 µM],–
COCCn1c(=O)c(-c2ccc(OC)cc2)nc2cnc(Nc3cccc(OC)c3)nc21,–,inactive
[O-][N+](CCO)(CCO)c1ncnc2nc[nH]c12,41% [at 11.4 µM],–
CCOC(=O)c1c(-c2ccccc2)nc2c(C)cccn12,–,15.8 µM (active)
CCSc1ncnc2c1sc1nc(-c3ccco3)c3c(c12)CC(C)(C)OC3,6.2%,–
Cc1noc(C)c1-c1nccc(Nc2ccc(F)cc2)n1,–,3.98 µM (active)
CSc1nc(-c2ccc(C)cc2)[nH]c1S(=O)(=O)c1ccccc1,–,8.91 µM (active)
CO[C@@H]1COC(=O)C/C=C\[C@H](C)COC(=O)[C@H](C)NC(=O)C/C=C\[C@H]1C,-28.2% [at 11.4 µM],–
CCN1CCC[C@H]1CNC(=O)c1cc(S(N)(=O)=O)ccc1OC,-6.49%,–
CN(C)c1ccc(-c2cncnc2NCc2cccnc2)cc1,–,0.0316 µM (active)
CCc1nnc(NC(=O)CCC(=O)N2CCN(c3ccccn3)CC2)s1,–,inactive
C=C(CC)C(=O)c1ccc(OCC(=O)O)c(Cl)c1Cl,-9.62% [at 25.6 µM],–
C[C@@](N)(C(=O)O)c1ccc(P(=O)(O)O)cc1,13.2%,–
CC(=O)Nc1cccc(C(=O)OCc2ccc(C(=O)Oc3ccc(Cl)cc3)cc2)c1,–,4.47 µM (active)
CCc1c(C)sc(NC(=O)OC)c1C(N)=O,–,inactive
O=C(CCl)Nc1ccc(Oc2cnc3ccccc3n2)cc1,–,5.01 µM (active)
CCCS(=O)(=O)N1CCCC(C(=O)NCCCOC(C)C)C1 (stereo unspecified),–,inactive
CCc1ccc(N2CC(C(=O)NC3=NCCS3)CC2=O)cc1 (stereo unspecified),–,15.8 µM (active)
COc1ccccc1NC(=O)Cn1cncc1-c1ccc([N+](=O)[O-])cc1,-18.7%,–
COc1cccc(-c2nc(Nc3ccncc3)c3ccccc3n2)c1,–,3.16 µM (active)
